Data reported in PubChem BioAssay (NCATS).
Results filed as inconclusive are left out. Activity calls are given as the source filed them. Unless noted, the call rests on the fitted dose curve; in most records, active means well fitted curve in the direction sought with a large enough effect; inconclusive means small, poorly fitted or top-dose-only effect, or another doubt; inactive means no such curve, though single readings can be large; an effect the other way counts as inactive or inconclusive.

Experiments:
[1] = Cell Viability - BJ (AID 421; calls by dose curve;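 further: potency means the concentration at half of the fitted maximal effect; cells exposed to compound for 40 hours at 37 °C before readout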); details: BJ fibroblast viability, qHTS
Summary of the method: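 Luminescent ATP signal (CellTiter-Glo, 20 min at room temperature) served as the read-out of viable BJ cells after 40 hours of compound treatment. Responses were scaled between DMSO and 100 uM tamoxifen, and AC50 values were obtained by Hill modeling.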

[2] = Cell Viability - Jurkat (AID 426;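 active means dose-dependent loss of cell ATP signal giving a full or clear fitted curve, ranked by lower potency value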; further: potency means the concentration at half of the fitted maximal effect); details: qHTS
Summary of the method: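 Jurkat (clone E6-1, human T-cell leukemia) cells, 5000/well in complete medium, were exposed to compound for 40 hr at 37 °C. Viability was read as intracellular ATP by CellTiter-Glo luminescence; AC50 came from Hill fits of concentration-response data.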

[3] = Cell Viability - Hek293 (AID 427;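 active means compounds whose dose-response curve shows a full or clear partial loss of cell viability, called from curve shape rather than a numeric limit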;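 further: potency means the concentration at half of the fitted maximal effect; cells exposed to compound for 40 hours at 37 °C before reading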); details: qHTS
Summary of the method: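 Luminescent ATP read-out (CellTiter-Glo, 20 min RT) after 40 hr compound exposure at 37 °C in complete medium. Signal normalized to DMSO (basal) and 100 uM tamoxifen (100% inhibition); concentration-response fitted with the standard Hill equation to give AC50.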

[4] = Cell Viability - MRC5 (AID 434; calls by dose curve;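 further: potency means the concentration at half of the fitted maximal effect; potency reflects cytotoxicity seen as loss of intracellular ATP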); details: MRC5 lung fibroblast viability, qHTS
Summary of the method: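 qHTS cytotoxicity in human lung fibroblast MRC5 cells; 40 hr treatment, 37 °C; cellular ATP by luciferase luminescence; DMSO = 0%, 100 uM tamoxifen = 100% inhibition; Hill-fit AC50.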

[5] = Cell Viability - Mesenchymal (AID 546); details: mesenchymal cells viability, qHTS; series mostly up to 91.7 µM;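 further: cells exposed to compound for 40 hours before reading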
Summary of the method: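 AC50 values reflect the drop in intracellular ATP in a human kidney mesenchymal line derived from normal glomeruli. Treatment lasts 40 hr at 37 °C in complete medium, and the signal comes from CellTiter-Glo luminescence.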

[6] = Cellular Toxicity (caspase-3) SHSY5Y (AID 657); details: SH-SY5Y caspase-3 activation, DMSO zero, 10 µM staurosporine = 100%; series mostly up to 91.7 µM
Summary of the method: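 SH-SY5Y human neuroblastoma cells, 1500/well, exposed to compound for 16 hours at 37 °C in complete medium. Caspase-3/7 activity read by Caspase-Glo luminescence after 1 hr at room temperature, normalized to DMSO and 10 uM staurosporine; AC50 from Hill fit.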

[7] = Cellular Toxicity (caspase-3) MRC-5 (AID 659); details: MRC-5 cells, luminescence, normalized: DMSO 0%, 10 µM staurosporine 100%; series mostly up to 91.7 µM
Summary of the method: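 Concentration-dependent caspase 3/7 activation is measured in human normal lung fibroblasts (MRC-5) following 16-hour treatment. AC50 values come from standard Hill-equation modeling of luminescence normalized to DMSO and 10 uM staurosporine.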

[8] = Cellular Toxicity (caspase-3) Mesangial (AID 660); details: mesangial cells, normalized: DMSO 0%, 100 µM tamoxifen 100%; series mostly up to 91.7 µM;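 further: cells exposed to compound for 16 h before the caspase read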
Summary of the method: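 Human renal glomerular mesangial cells (1000/well) were treated with compounds for 16 h at 37 °C in complete medium, then caspase 3/7 activity was read by Caspase-Glo luminescence. Data were normalized to DMSO and 100 uM tamoxifen; AC50 from Hill fits.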

[9] = Cellular Toxicity (caspase-3) SK-N-SH (AID 661); details: SK-N-SH caspase-3 activation, qHTS; series mostly up to 91.7 µM
Summary of the method: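 SK-N-SH human neuroblastoma cells (1500/well) were treated with compounds for 16 hr at 37 °C in complete medium; caspase 3/7 activity was read by Caspase-Glo luminescence. AC50 came from Hill fits of data normalized to DMSO and 10 uM staurosporine.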

[10] = Cellular Toxicity (caspase-3) Hek293 (AID 664); details: HEK293 caspase-3 activation, DMSO = 0%, 100 µM tamoxifen = 100%; at 92.2 µM (top of the series);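 further: cells exposed to compound for 16 h at 37 °C before readout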
Summary of the method: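 HEK293 cells were exposed to compounds in complete medium for 16 hr at 37 °C, then caspase-3/7 activity was read by Caspase-Glo 3/7 luminescence after 20 min at room temperature. Data normalized to DMSO and 100 uM tamoxifen; AC50 from Hill fits.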

[11] = Cellular Toxicity (caspase-3) N2a (AID 665); details: N2a cells, luminescence, normalized: DMSO 0%, 10 µM staurosporine 100%; series mostly up to 92.2 µM;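 further: compound exposure lasted 16 h at 37 °C before readout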
Summary of the method: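 Mouse N2a neuroblastoma cells (1500/well) were treated with compounds for 16 h at 37 °C, then caspase-3/7 activity was read by Caspase-Glo luminescence after 1 h at room temperature. Data were normalized to DMSO and 10 uM staurosporine; AC50 from Hill fits.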

[12] = Cell Viability - LYMP1-002 - Assay at 16 hr (AID 948); details: LYMP1-002 lymphoblastoid cell viability; series mostly up to 92.2 µM;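 further: 0% = DMSO alone and full effect = 92 µM tetraoctylammonium bromide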
Summary of the method: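 LYMP1-002 human lymphoblastoid cells, 2500/well, were treated with compounds for 16 hr at 37 C in complete medium. Viability was read as intracellular ATP by CellTiter-Glo luminescence, and AC50 was derived from a Hill fit to concentration-response data.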

[13] = MultiTox-Fluor Cytotoxicity Assay - LYMP1-003 - Dead Cells (AID 961); details: LYMP1-003 lymphoblastoid cells, dead-cell protease fluorescence; series mostly up to 92.2 µM;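 further: 0% = DMSO and 100% = tetraoctylammonium bromide; nearly all actives have a fitted effect of over 70% in size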
Summary of the method: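 Human lymphoblastoid LYMP1-003 cells (2500/well) were treated with compounds for 16 hr at 37 C in complete medium. Dead-cell protease release was read by bis-AAF-R110 fluorescence (Ex/Em 485/520). AC50 came from Hill fits, normalized to DMSO and 15 uM tetraoctylammonium bromide.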

[14] = MultiTox-Fluor Cytotoxicity Assay - LYMP1-003 - Live Cells (AID 962); details: LYMP1-003 lymphoblastoid cells, MultiTox-Fluor live-cell protease fluorescence; series mostly up to 92.2 µM;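 further: 0% = DMSO only and full loss = 92 µM tetraoctylammonium bromide; cytotoxic hits lower the live-cell protease signal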
Summary of the method: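 LYMP1-003 human lymphoblastoid cells (2500/well) in complete medium were preincubated 5 hr at 37 C, then exposed to compounds for 16 hr at 37 C. Live-cell protease cleavage of GF-AFC read by fluorescence (Ex/Em 405/510); AC50 from Hill fits.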

[15] = Cell Viability - LYMP1-003 - Assay at 24 hr (AID 963); details: LYMP1-003 lymphoblastoid cell viability; series mostly up to 92.2 µM;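 further: plate controls were DMSO only for no effect and tetraoctylammonium bromide positive control for full effect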
Summary of the method: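 Human lymphoblastoid LYMP1-003 cells (2500/well) were rested 5 hr at 37 C, then exposed to compounds in complete medium for 24 hr at 37 C. Cellular ATP was quantified by CellTiter-Glo luminescence, and AC50 values came from Hill fits of concentration-response data.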

[16] = Cell Viability - LYMP2-008 (AID 980); details: LYMP2-008 lymphoblastoid cell viability, qHTS; series mostly up to 92.2 µM; further: on the % scale 0 is the no-effect control and ±100 the full control effect; nearly all actives have a fitted effect of over 60% in size
Summary of the method: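 Human lymphoblastoid cells (2500/well) were plated, held 5 hr at 37 C, then exposed to compounds for 24 hr at 37 C in complete medium. Intracellular ATP was read by CellTiter-Glo luminescence; AC50 from Hill-fitted concentration-response.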

[17] = qHTS Assay for Identification of Small Molecule Inducers of Hypoxia Response (AID 2120; active means well fitted curve in the direction sought with a large enough effect in the signal ratio, with a control signal flat, not every such curve was filed as active; the % refers to the signal ratio; further: 0% is about no effect); details: hypoxia response reporter cells, beta-lactamase ratio readout; series mostly up to 104 µM
Summary of the method: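 HRE-beta-lactamase reporter in CellSensor HRE-bla ME-180 cells, 2500 cells/well in Opti-MEM with 0.5% dialyzed FBS; compounds tested as titration series, 17 h at 37 degrees C. CCF4 substrate 2.5 h at room temperature; AC50 from 460/530 nm ratio.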

[18] = biological target: Peroxisome proliferator-activated receptor alpha (Homo sapiens) (UniProt Q07869); assay: qHTS assay for small molecule agonists of the peroxisome proliferator-activated receptor alpha (PPARalpha) signaling pathway (AID 651778); details: PathHunter PPARalpha complementation, chemiluminescence, 6 h; active compounds read high; further: % of control where 0% means no effect
Summary of the method: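 Chemiluminescence from complemented enzyme reported PPARalpha activation in cells after 6 hr of compound treatment at 37 C. The detection reagent was incubated for 60 min at room temperature, and compounds were scored as agonists.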

[19] = qHTS assay for small molecule agonists of the antioxidant response element (ARE) signaling pathway measured by Nrf2-dependant transcriptional activity - cell viability counter screen (AID 720653; active means well fitted curve in the direction sought with a large enough effect in the repeat runs; an effect the other way counts as inactive or inconclusive; further: on the % scale 0 is the no-effect control and ±100 the full control effect); details: ARE-bla HepG2 viability, CellTiter-Glo ATP luminescence, 16 h; active compounds read low
Summary of the method: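 Cytotoxicity counter screen: intracellular ATP quantified by CellTiter-Glo luminescence in the same ARE-bla HepG2 plates, after 16 h compound exposure and a 2 h beta-lactamase substrate step.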

[20] = qHTS assay for cell viability of the p53RE-bla HCT-116 cell line (AID 743292); details: p53RE-bla HCT-116 viability, ATP luminescence, 16 h; series mostly up to 95 µM; further: on the % scale 0 is the no-effect control and ±100 the full control effect; nearly all actives have a fitted effect of over 55% in size
Summary of the method: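 ATP-based luminescent viability (CellTiter-Glo, 30 min RT) after 16 h compound treatment at 37 C of p53RE-bla HCT-116 cells, seeded at 4,000 cells/well and rested 5 h before dosing.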

Peroxisome proliferator-activated receptor alpha (Homo sapiens), sequence (Q07869 whole entry, looked up): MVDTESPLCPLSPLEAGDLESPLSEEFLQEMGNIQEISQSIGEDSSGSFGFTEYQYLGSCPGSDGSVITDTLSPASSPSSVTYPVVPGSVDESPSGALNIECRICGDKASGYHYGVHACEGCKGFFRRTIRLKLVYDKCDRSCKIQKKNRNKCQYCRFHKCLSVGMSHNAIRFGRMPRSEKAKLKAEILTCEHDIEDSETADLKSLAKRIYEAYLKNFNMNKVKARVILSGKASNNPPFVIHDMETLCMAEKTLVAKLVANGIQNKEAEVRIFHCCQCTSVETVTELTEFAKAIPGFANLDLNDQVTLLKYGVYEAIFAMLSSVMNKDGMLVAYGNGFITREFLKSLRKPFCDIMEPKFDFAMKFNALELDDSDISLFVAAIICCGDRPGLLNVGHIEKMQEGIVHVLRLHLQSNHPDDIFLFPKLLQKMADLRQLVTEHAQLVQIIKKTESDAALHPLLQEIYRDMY

CC1CC(=O)O1 (stereo not given)
inactive: Potency [1] > 92 µM | Potency [2] > 92 µM | Potency [3] > 92 µM | Potency [4] > 92 µM | Potency [5] | outcome [6] | outcome [7] | outcome [8] | Potency [9] | caspase-3 activation [10] -0.671% | outcome [11] | outcome [12] | Potency [13] | outcome [14] | outcome [15] | Potency [16] | Potency [17] | max response [18] -0.51% | max response [19] -3.76% | Potency [20]

c1ccc(Nc2ccc(Nc3ccccc3)cc2)cc1
inactive: Potency [1] > 92 µM | Potency [2] > 92 µM | Potency [3] > 92 µM | Potency [4] > 92 µM | Potency [5] | outcome [6] | outcome [7] | outcome [8] | Potency [9] | caspase-3 activation [10] -2.23% | outcome [11] | outcome [12] | Potency [13] | outcome [14] | outcome [15] | Potency [16] | Potency [17] | max response [18] -0.732% | max response [19] -13.9% | Potency [20]

CC(C)CC(C)N (stereo not given)
inactive: Potency [1] > 92 µM | Potency [2] > 92 µM | Potency [3] > 92 µM | Potency [4] > 92 µM | Potency [5] | outcome [6] | outcome [7] | outcome [8] | Potency [9] | caspase-3 activation [10] 1.99% | outcome [11] | outcome [12] | Potency [13] | outcome [14] | outcome [15] | Potency [16] | Potency [17] | max response [18] 1.79% | max response [19] 0.53% | Potency [20]

Oc1ccc(Cl)c(Cl)c1Cl
inactive: Potency [1] > 92 µM | Potency [2] > 92 µM | Potency [3] > 92 µM | Potency [4] > 92 µM | Potency [5] | outcome [6] | outcome [7] | outcome [8] | Potency [9] | caspase-3 activation [10] 1.72% | outcome [11] | outcome [12] | Potency [13] | outcome [14] | outcome [15] | Potency [16] | Potency [17] | max response [18] 0.378% | max response [19] 13.8% | Potency [20]

CC(C)C#N
inactive: Potency [1] > 92 µM | Potency [2] > 92 µM | Potency [3] > 92 µM | Potency [4] > 92 µM | Potency [5] | outcome [6] | outcome [7] | outcome [8] | Potency [9] | caspase-3 activation [10] 1.03% | outcome [11] | outcome [12] | Potency [13] | outcome [14] | outcome [15] | Potency [16] | Potency [17] | max response [18] 2.25% | max response [19] 1.74% | Potency [20]
